# Rows were chosen to be rich in hits. Some 3.2% of all compounds tested hit in one or more screens of this group.
# PfGluPho inh: PfG6PD (Plasmodium falciparum) enzyme inhibition; PfGluPho enzyme, NADPH resazurin-diaphorase fluorescence; inhibition, % at 20 µM; hit rate 0.78% among 350,000;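 active means inhibition reaching at least a set limit at 20 µM in the primary screen, cut at about 59% in these data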;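 further: 0% = DMSO wells with substrate and 100% = DMSO wells lacking glucose-6-phosphate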
# FAS TE block: FAS thioesterase (human) inhibition | P49327 | recombinant FAS-TE, OMFH fluorogenic substrate, fluorescence endpoint | hit rate 0.67% among 360,000 | inhibition, % at 15 µM;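 active means compounds whose normalised, plate-corrected inhibition of enzyme fluorescence in the single-dose primary screen is 50% or more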;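 further: 0% = DMSO with enzyme and 100% = substrate without enzyme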
# CRFBP-R2 block: blocks CRF-induced signaling of the CRF-BP/CRF-R2 complex. inhibition, % at 11.8 µM. hit rate 0.59% among 350,000. HEK293 CRF-R2/CRF-BP, CRF-induced calcium fluorescence. AID 588475;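 active means inhibition of the ligand-induced calcium signal above about 50% at the single tested concentration, limit read from the data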
# Cardio protect: myocardial damage modulation in H9c2 cells; H9c2 cardiomyocytes, H2O2 injury protection, ATPLite, 2 h; protection from H2O2 cell death, % at 20 µM; hit rate 0.63% among 360,000;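 active means compounds giving at least 50% protection of heart cells from peroxide-induced death in the single-dose screen, raw or plate-pattern-corrected value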;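 further: 0% = DMSO wells with peroxide and 100% = DMSO wells without peroxide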
# CRFR2-BP ag: agonists of human CRF-binding protein/CRF-R2 receptor complex; activation, % at 13.2 µM; HEK293 CRF-R2/CRF-BP, calcium dye fluorescence (FLIPR); percent of saturating CRF peptide response; hit rate 0.46% among 350,000; AID 588473;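 active means activation of at least 50%, plus an integration ratio under a set limit after plate pattern correction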;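 further: plate controls were neutral control wells without compound for no effect and CRF at EC100 for full effect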
# aDG glyco act: increases alpha dystroglycan glycosylation; AID 624168; Pro5-aDG cells, alpha-DG glycosylation AlphaScreen (IIH6); 0% Pro5, 100% B10-LARGE cell signal; activation, % at 10 µM; hit rate 0.22% among 360,000;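 active means activation of at least 8% versus controls, or a plate z-score of at least 8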;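 further: Pro5 are CHO cells carrying HIG-tagged alpha-DG that lacks glycosylation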
# aDG conf: confirmation of alpha dystroglycan glycosylation activators; shares compounds with aDG glyco act; Pro5-aDG cells, alpha-DG glycosylation, IIH6 AlphaLISA; scaled to LARGE-overexpressing B10 cells as 100%; activation, % at 10 µM (by protocol); hit rate 17% among 600;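 active means activation of at least 7% in one or more replicates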;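 further: cells exposed to compound for two days before detection; 0% = DMSO-treated Pro5 cells and 100% = DMSO-treated B10-LARGE cells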
# An asterisk follows results filed as active; x = not tested or not shown.
SMILES,PfGluPho inh,FAS TE block,CRFBP-R2 block,Cardio protect,CRFR2-BP ag,aDG glyco act,aDG conf
Cn1c(=O)oc2cc(S(=O)(=O)NCCC(=O)NCCc3ccccc3)ccc21,-3.1,1.6,-18.4,-3.1,-0.1,4.3*,0.7
O=C(O)c1ccc(-c2nnn(Cc3cccc(C(F)(F)F)c3)n2)cc1,-32.0,-3.7,11.2,6.3,-1.5,0.0,x
Cc1cccc(C)c1OCc1cc(C(=O)N2CCC(c3ccncc3)CC2)no1,4.2,5.3,17.4,-18.9,-2.1,6.2*,0.7
CC(C)(C)c1nnc(NC(=O)Nc2ccc(Cl)cc2)s1,6.9,-5.1,1.1,-11.1,2.2,2.2*,0.0
O=C(N/N=C/c1cccnc1)c1cc(-c2ccccc2OCc2ccccc2)n[nH]1,19.5,18.7,-11.2,39.2,1.2,-0.1,x
O=[N+]([O-])c1ccc(Cl)c(S(=O)(=O)/N=C(/c2ccccc2)N2CCOCC2)c1,-2.9,-2.3,8.6,7.2,1.1,-0.2,x
CCCn1nc(C(=O)Nc2nc3ccccc3[nH]2)c2ccccc2c1=O,-3.7,0.6,0.9,19.5,-2.1,-0.2,x
COc1cc(OC)c2c(-c3ccccc3)cc(=O)oc2c1C(CCN1CCCCC1)c1ccc(N(C)C)cc1 (stereo unspecified),9.7,2.3,-22.2,-25.6,7.9,2.7,x
Cc1csc2ncnc(NCCc3ccccn3)c12,28.5,3.2,29.2,-29.5,-1.1,10.4*,1.7
CC(C)C(=O)NNC(=O)c1cc2sccc2s1,-12.4,-1.3,-8.0,1.7,0.9,-0.2,x
Cc1cccc(C(=O)NCCC(=O)Nc2ccc(C)c(F)c2)c1,-18.4,5.1,8.6,-6.3,-3.5,-0.1,x
O=C(Cn1cnc2ccccc21)Nc1ccc(SC(F)F)cc1,1.6,0.7,-10.4,-22.4,-0.2,10.5*,0.8
O=C(/C=C/c1cccs1)N1CCCCC1,-1.1,-5.9,-21.2,6.8,16.9,-0.1,x
N/C(=N\OC(=O)Nc1ccccc1)c1ncc([N+](=O)[O-])s1,17.8,-5.2,7.9,-16.4,0.1,2.8*,3.3*
COc1cccc(CN(C)C(=O)c2cccc(S(=O)(=O)N3CCN(c4ccc(F)cc4)CC3)c2)c1OC,8.0,28.9,8.0,-12.9,1.9,3.5*,0.4
O=C(Nc1c(-c2ccc(Cl)cc2)[nH][nH]c1=O)c1ccccc1Cl,x,1.8,x,3.7,x,0.2,x
Cc1ccccc1C(=O)N/N=C/c1ccc([N+](=O)[O-])s1,35.1,-5.6,-12.1,-6.2,6.8,3.6,x
O=C(NCC(F)(F)F)c1ccc(S(=O)(=O)N2CCN(C(=O)C3CCCO3)CC2)cc1 (stereo unspecified),-5.3,-6.1,2.0,-1.5,-0.9,0.0,x
O=C1c2ccccc2C(=O)N1Cc1ccco1,0.7,-4.6,-0.1,2.0,0.6,0.1,x
O=C(N/N=C/c1cc([N+](=O)[O-])ccc1O)NC12CC3CC(CC(C3)C1)C2,-3.7,-1.0,4.4,4.9,-0.4,-0.4,x
O=C(NNC(=O)C1CCCN(S(=O)(=O)c2cccc(F)c2)C1)C1CC1 (stereo unspecified),1.6,-1.7,-1.4,6.9,-0.9,-0.2,x
COc1ccc(-n2c(=O)c3ccccc3n(Cc3ccccc3F)c2=O)cc1OC,0.3,-20.3,-0.7,0.2,-3.3,1.8*,-0.9
Cc1ccc(Nc2n[nH]c(=S)s2)cc1,44.2,-2.2,-10.3,-2.3,-3.3,0.1,x
COc1cc([N+](=O)[O-])ccc1NC(=O)NCC1CCN(Cc2ccc(Cl)cc2)CC1,-2.5,5.7,-12.6,-11.4,3.0,3.3*,1.1
CCOc1ccc(/C=C/C(=O)Nc2ccc3[nH]c(=O)[nH]c3c2)cc1,-13.2,-10.4,29.0,-0.3,-0.6,-0.1,x
SMILES,PfGluPho inh,FAS TE block,CRFBP-R2 block,Cardio protect,CRFR2-BP ag,aDG glyco act,aDG conf
COc1ccccc1Cc1c(-c2ccc(C#N)cc2)nc2c3ccccc3ccn12,x,4.2,x,5.4,x,8.9*,3.0
CCOC(=O)C1CCN(Cc2cc(C(C)C)c(O)c(C(C)C)c2)CC1,4.8,-1.0,-15.7,-15.7,1.8,6.4*,1.1
CC1CCCN(CCCNC(=O)c2nn(C)c3c2CSc2ccccc2-3)C1 (stereo unspecified),12.7,-2.8,7.1,3.2,0.1,6.3*,9.0*
Cc1cccc(C)c1OCc1cc(C(=O)N2CCN(C3CCCC3)CC2)no1,5.8,5.5,-4.1,-5.2,-0.7,-0.3,x
Cc1ccc(CNC(=O)CN(C(=O)C2(C)CC(=O)N=C3C=CC=CN32)c2cccc(C)c2C)cc1 (stereo unspecified),9.3,0.4,8.4,-3.5,-0.9,2.6*,0.9
O=C(c1cc(COc2c(F)cccc2F)on1)N1CCC(c2ccncc2)CC1,3.9,-1.0,12.4,-22.2,-1.8,9.2*,-0.1
O=C(c1cccc(C(=O)N2CCN(c3ncccn3)CC2)c1)N1CCN(c2ncccn2)CC1,3.7,-2.7,7.1,6.5,-2.5,0.0,x
Cc1ccc(N(Cc2cc3ccc(C)cc3[nH]c2=O)C(=O)c2ccco2)c(C)c1,11.0,2.4,4.8,-6.1,-0.3,2.4*,0.7
COCCn1c(-c2ccc3ccccc3c2)nc2c1c(=O)[nH]c(=O)n2CC(C)C,5.1,-1.8,-22.1,10.5,-0.1,-0.1,x
Cc1ccccc1C(=O)Nc1ccc(C(=O)N/N=C/c2ccc(O)cc2)cc1,1.3,-1.3,-1.1,8.6,-0.4,-0.2,x
COC(C(=O)NNC(=O)CCc1ccccc1)c1ccccc1 (stereo unspecified),-13.0,-4.1,-2.0,1.4,10.2,-0.3,x
Cc1cccc(N2CCN(C(=O)CSCc3c(C)noc3C)CC2)c1C,1.7,5.8,12.9,-18.7,-2.0,6.8*,2.2
CCc1ccccc1NC(=O)CSc1nc2ccccc2nc1N1CCOCC1,-14.8,13.5,-25.7,18.1,-8.4,12.9*,-0.9
CN(CC(=O)Nc1ccccc1C(=O)NC1CC1)Cc1ccco1,5.3,-3.7,-1.6,0.0,-0.6,4.2*,-0.8
COc1cc(/C=C2/CC(C)OC2=O)c([N+](=O)[O-])cc1OC (stereo unspecified),-5.8,2.5,1.7,-6.0,-0.8,-0.1,x
O=C(O)CCc1nc2ccccc2c(=O)[nH]1,-10.9,-5.6,-4.8,-0.4,-0.3,0.1,x
Cc1cccc(-c2ncc(CN3CCCC(CO)(Cc4ccccc4C)C3)cn2)c1 (stereo unspecified),35.8,27.4,-23.0,-19.5,1.0,1.4,x
CN(C(=O)COC(=O)c1ccc(-c2ccc(O)cc2)cc1)C1CCS(=O)(=O)C1 (stereo unspecified),-5.8,-4.5,-6.2,3.8,-0.6,-0.1,x
c1ccc2cc(-c3cc4ccccn4c3)ccc2c1,10.4,2.2,-16.2,-7.2,1.7,5.2*,0.1

# Assay outcomes deposited in PubChem by Sanford-Burnham Center for Chemical Genomics.
